Screening data deposited in PubChem BioAssay by National Center for Advancing Translational Sciences (NCATS).
NS1 inh: qHTS Assay for Inhibitors of Influenza NS1 Protein Function; Potency, µM (series often up to 46.1 µM); 270,000 tested, 0.4% active; calls by dose curve; note: actives are rising curves; nearly all actives have a fitted effect of over 50% in size
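S. cerevisiae expressing influenza A NS1, grown in glucose, washed, then diluted 1:100 into pH 6.0 -URA galactose medium with 23 nl compound. Growth recovery read as OD600; NS1-free strain serves as control.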
AMA1-RON2 inh: qHTS for Inhibitors of AMA1-RON; Towards Development of Antimalarial Drug Lead: Primary Screen; Plasmodium falciparum AMA1 (3D7) - RON2 peptide interaction; AlphaScreen AMA1-biotinylated RON2 peptide binding; 360,000 tested, 0.2% active; Potency, µM (top dose mostly 58.2 µM), usual class: inhibitors; note: nearly all actives have a fitted effect of over 45% in size
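AMA1 (3D7) with his tag at 25 nM final met compounds first, then biotinylated RON2 peptide at 25 nM; detection used donor plus acceptor beads, 10 µg/mL apiece, read by AlphaScreen after 30 min at room temperature.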
AmpC no deterg: qHTS Inhibitors of AmpC Beta-Lactamase (assay without detergent). P00811. AmpC nitrocefin hydrolysis, absorbance 480 nm, 0.0001% Triton. Potency, µM (top dose mostly 57.1 µM), most hits filed as inhibitors. 330,000 tested, 0.52% active; note: nearly all actives have a fitted effect of over 20% in size
Target sequence (P00811 whole entry, looked up): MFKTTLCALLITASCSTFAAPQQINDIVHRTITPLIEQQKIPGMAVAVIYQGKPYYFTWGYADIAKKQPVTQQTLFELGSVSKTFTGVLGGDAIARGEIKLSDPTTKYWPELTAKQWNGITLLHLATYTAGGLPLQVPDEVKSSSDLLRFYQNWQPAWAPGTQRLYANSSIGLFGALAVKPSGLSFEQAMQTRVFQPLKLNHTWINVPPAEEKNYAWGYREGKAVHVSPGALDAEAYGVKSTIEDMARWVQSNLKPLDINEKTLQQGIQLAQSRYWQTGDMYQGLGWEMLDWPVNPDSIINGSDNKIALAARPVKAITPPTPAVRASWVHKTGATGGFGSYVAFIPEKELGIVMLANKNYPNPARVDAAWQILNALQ
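20 mM phosphate pH 7.0 + 0.01% (detergent screen) or 0.0001% Triton X-100; 5.3 nM AmpC reagent; cpd preinc 15 min RT; nitrocefin (800 uM stock) to start; A480 q20 s × 4 min; Activity was normalised to no-enzyme and no-compound control wells.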
AmpC inh detg: qHTS Inhibitors of AmpC Beta-Lactamase (assay with detergent); P00811; 370,000 tested, 0.041% active; AmpC hydrolysis of nitrocefin, absorbance 480 nm, 0.01% Triton; AID 485294, 2010; Potency, µM (titrated, usually from 114 µM), hits mostly inhibitors; note: nearly all actives have a fitted effect of over 25% in size
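AmpC (5.3 nM in the dispensed reagent) in 20 mM phosphate pH 7.0 with 0.01% (detergent screen) or 0.0001% Triton X-100 was preincubated with compounds for 15 min at room temperature. Nitrocefin was then added from an 800 uM solution, and hydrolysis was followed at 480 nm.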
Flu NS1 inh: Assay for Inhibitors of Influenza NS1 Protein Function: Hit Validation; AID 492980, 2010; activity change, negative = inhibition, % at 32.9 µM; shares compounds with NS1 inh; 1,400 tested, under 10 active; influenza NS1 function cell assay, 15-point titration; calls by dose curve
PR8 titer: Assay for Inhibitors of Influenza NS1 Protein Function: Influenza virus replication assay in MDCK cells infected with virus A/PR/8/34; shares compounds with NS1 inh; 95 tested, 30% active; MDCK infected influenza A/PR/8/34, virus titer TCID50; active compounds read low; virus titer (log TCID50), log10 TCID50 at 5 µM; call rule not given here
Hits are given with their value. In the library only some 0.86% were active in any assay of this set; here they are far more common. Unless noted, calls come from the whole dose curve; as a rule, active = well fitted curve in the direction sought with a large enough effect; inconclusive = small, poorly fitted or top-dose-only effect, or another doubt; inactive = no such curve, though single readings can be large; an effect the other way counts as inactive or inconclusive.

For COc1ccc(S(=O)(=O)Nc2cc(C(=O)NC3CCCCCC3)ccc2N2CCOCC2)cc1 the results were NS1 inh 10µM, AMA1-RON2 inh inactive, AmpC no deterg inactive, AmpC inh detg inactive and Flu NS1 inh inactive.
For CC1(C)C=Cc2c(ccc3c2OC[C@H](c2ccc(O)cc2O)C3)O1 the results were AMA1-RON2 inh inactive, AmpC no deterg inactive and AmpC inh detg inactive.
For Cn1cnc(S(=O)(=O)N2CCC(C(=O)NCc3ccccc3)CC2)c1 the results were AmpC inh detg inactive.
`CCN(CC)c1ccc(C=C(c2nnnn2-c2ccccc2)c2nnnn2-c2ccccc2)cc1` gave NS1 inh 7.94µM, AMA1-RON2 inh inactive, AmpC no deterg inconclusive, AmpC inh detg inactive and Flu NS1 inh inactive.
Screening Cc1[nH]n(-c2cccc3ccccc23)c(=O)c1/C=N/c1sc2c(c1C#N)CCC2 returned NS1 inh 2.24µM, AMA1-RON2 inh inactive, AmpC no deterg inactive, AmpC inh detg inactive, Flu NS1 inh inactive and PR8 titer inactive.
`COc1ccc(CN(C)c2ccc(-c3nc(-c4ccc(OC)c(OC)c4)no3)cc2[N+](=O)[O-])cc1` gave AmpC inh detg inactive.
COc1ccc(N(CC(=O)Nc2cccc(Cl)c2)S(=O)(=O)c2c(C)[nH]c(=O)[nH]c2=O)cc1 was read as AmpC inh detg inactive.
`Cc1ccc(C(=O)NC(=S)Nc2cccc(NC(=O)c3ccccc3)c2)cc1[N+](=O)[O-]` gave NS1 inh inconclusive, AMA1-RON2 inh inactive, AmpC no deterg inactive and AmpC inh detg inactive.
Screening Cc1ccc(C)c(N2CCN(C(=O)CCNC(=O)Cn3ccc4ccccc4c3=O)CC2)c1 returned NS1 inh inconclusive, AMA1-RON2 inh inactive, AmpC no deterg inactive, AmpC inh detg inactive and Flu NS1 inh inactive.
`COc1cc(/C=C/C(=O)Nc2nnc(CC(C)C)s2)cc(OC)c1OC` gave NS1 inh inconclusive, AMA1-RON2 inh inactive, AmpC no deterg inactive, AmpC inh detg inactive and Flu NS1 inh inactive.
For CCOc1ccccc1NC(=O)C1=C(C)Nc2ncnn2C1c1ccc(C)o1 (stereo not given) the results were AmpC inh detg inactive.
Screening Cc1cc(OCC(=O)Nc2c(C(=O)c3ccccc3)oc3ccccc23)cc(C)c1Cl returned AmpC inh detg inactive.
For CC1(C)C(=O)OC(c2ccccc2)C2(CCCC2)C1=O (stereo not given) the results were NS1 inh inactive, AMA1-RON2 inh inactive, AmpC no deterg inactive and AmpC inh detg inactive.
Screening COc1ccc(S(=O)(=O)NCCc2ccco2)cc1OC returned NS1 inh 3.16µM, AMA1-RON2 inh inactive, AmpC no deterg inactive, AmpC inh detg inconclusive and Flu NS1 inh inactive.
For CCC(C(=O)NCCN1CCN(C)CC1)n1c(C)c2cnn(-c3ccccc3)c(=O)c2c1C (stereo not given) the results were NS1 inh inconclusive, AMA1-RON2 inh inactive, AmpC no deterg inactive, AmpC inh detg inactive and Flu NS1 inh inactive.
Screening CSc1nc2ccccc2cc1/C=C(\C#N)c1ccccc1 returned NS1 inh 2µM, AMA1-RON2 inh inactive, AmpC no deterg inactive, AmpC inh detg inactive and Flu NS1 inh inactive.
Screening Cc1ccc(C(=O)NC(=S)Nc2cccc(NC(=O)c3ccccc3Cl)c2)cc1[N+](=O)[O-] returned NS1 inh 11µM, AMA1-RON2 inh inactive, AmpC no deterg inconclusive, AmpC inh detg inconclusive and Flu NS1 inh inconclusive.
O=C(Nc1ccc(Oc2ccc(NC(=O)c3ccco3)c(NC(=O)c3ccco3)c2)cc1)c1ccco1 was read as NS1 inh 8.9µM, AMA1-RON2 inh inactive, AmpC no deterg inactive, AmpC inh detg inactive, Flu NS1 inh inactive and PR8 titer inactive.
Screening O=C(c1ccc2c(=O)n(CC3CCCO3)c(=S)[nH]c2c1)N1CCN(c2ccccc2)CC1 (stereo not given) returned NS1 inh inconclusive, AMA1-RON2 inh inactive, AmpC no deterg inactive, AmpC inh detg inactive and Flu NS1 inh inactive.
